Entries with a potency or affinity are not part of this list. The source made the active and inactive calls.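 How the source made its calls: active means falling luciferase signal whose fitted half-maximal concentration is at most twice the top tested dose; inconclusive means flat inhibition between 30 and 70% or a poor curve fit; inactive means the rest.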
Assay: off-target signal loss in HeLa-CEM21 co-culture – HeLa F-luc CTL cells, cherry-picked, counter-screen for HIV-1 Env fusion inhibitor project, dose response (AID 652040);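 further: 0% = median of neutral control wells and -100% = doxycycline 40 µg/mL wells; more negative values mean stronger loss of luciferase signal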
Conditions: HeLa-F-luc CTL cells with CEM21, firefly luciferase counterscreen; series mostly up to 35 µM; activity change, negative = inhibition: at the top concentration

| Structure (SMILES) | activity change, negative = inhibition |
| --- | --- |
| COc1ccc(CCCC(=O)NCCc2ccccc2)c(C)c1 | 23.1% (inactive) |
| Nc1c(S(=O)(=O)c2ccccc2)cnc2c(-c3ccc(F)cc3)cnn12 | -1.17% (inactive) |
| COc1ccc2c(C)nc(Nc3nc(C)c(C)c(=O)[nH]3)nc2c1 | 156% [at 16 µM] (inactive) |
| Cc1ccc(S(=O)(=O)N(C)c2ccc(C(=O)N3CCN(Cc4ccc5c(c4)OCO5)CC3)cc2)cc1 | -7.88% (inactive) |
| CC(C)n1c(NCCc2ccccc2)nc2c1c(=O)n(C)c(=O)n2C | -8.83% (inactive) |
| Nc1ccc(S(=O)(=O)c2ccc(N3CCOCC3)c(N)c2)cc1 | 24.3% (inactive) |
| Cc1ccccc1OCCCCn1cnc2ccccc21 | -0.516% [at 16 µM] (inactive) |
| COc1ccc(NC(=O)c2ccc(Cl)c(S(=O)(=O)N3CCc4ccccc4C3)c2)cn1 | 29.5% (inactive) |
| O=C(CN1CCN(Cc2ccc(Cl)cc2)C1=O)NCCCN1CCN(c2ccc(F)cc2)CC1 | -0.935% (inactive) |
| Fc1ccc(-n2nnnc2-c2cnc(-c3cccs3)nc2C(F)(F)F)cc1 | 21.1% [at 16 µM] (inactive) |
| Cc1ccc(S(=O)(=O)NCC(=O)OCC(=O)NCc2ccc3c(c2)OCO3)cc1 | 4.77% [at 16 µM] (inactive) |
| CCN(CC)CCN(C(=O)c1cc(Cl)sc1Cl)c1nc2cc3c(cc2s1)OCO3 | 35.2% (inactive) |
| O=C(NCc1ccccc1)c1ccc(C(=O)NCc2ccccc2)cc1 | -10.1% (inactive) |
| Cc1cc(N2CCN(c3nc4ccccc4s3)CC2)n2ncnc2n1 | -10.3% (inactive) |
| CCOC(=O)C(C)Oc1cccc2c(=O)n(CC(=O)NCCc3ccc(OC)c(OC)c3)ccc12 (stereo not given) | 33.2% (inactive) |
| COC(=O)[C@@]1(Cc2ccc(F)cc2)[C@H]2c3cc(C(=O)N(C)C)n(CCO)c3C[C@H]2CN1C(=O)c1ccccc1 | 15% (inactive) |
| Cc1cc(C(=O)NC2CCCc3c2cnn3-c2ccc(C(C)(C)C)cc2)nn1C (stereo not given) | -16.9% (inactive) |
| CCc1ccc(-c2nc(CN3CCC(C(=O)NCCc4ccc(OC)c(OC)c4)CC3)c(C)o2)cc1 | 83.5% (inactive) |
| Cc1cc(Cl)c(S(=O)(=O)N2CCCC2)cc1OCC(=O)NC1CCCCC1 | 36.3% (inactive) |
| Cn1cc(S(=O)(=O)N2CCOCC2)cc1C(=O)Nc1cccc(Cl)c1 | 4.09% (inactive) |

| Structure (SMILES) | activity change, negative = inhibition |
| --- | --- |
| CC(=O)Nc1ccc(C(=O)OCC(=O)NC(=O)NCc2ccccc2)cc1 | 0.966% (inactive) |
| CC(C)OCCCn1c(=S)[nH]c2ccc(N3CCOCC3)cc2c1=O | -1.01% (inactive) |
| CC(C)(C)OC(=O)N1CCc2onc(-c3ccc(Br)cc3)c2C1=O | 23.6% (inactive) |
| CCNc1ncnc2c1cnn2C1CCCO1 (stereo not given) | 21.7% (inactive) |
| COc1ccc(-c2cn3c(C)c(C(=O)Nc4cccc(NC(C)=O)c4)sc3n2)cc1 | 19.2% [at 16 µM] (inactive) |
| O=C(OCCOc1cccc(Cl)c1)c1cc(S(=O)(=O)N2CCCCC2)ccc1N1CCOCC1 | -3.57% (inactive) |
| Cc1cc(Cl)c(S(=O)(=O)N2CCSCC2)cc1OCC(=O)NC1CCCCC1 | -0.313% (inactive) |
| Cc1ccc(C(=O)NCc2ccccn2)cc1S(=O)(=O)N1CCCCC1 | 34.2% (inactive) |
| O=C(CC1C(=O)NCCN1Cc1cccc(F)c1)NC1CCCCC1 (stereo not given) | 19.9% (inactive) |
| O=C(Nc1ccc(S(=O)(=O)N2CCN(Cc3ccccc3)CC2)cc1)c1cnccn1 | 16.4% (inactive) |
| CC(=O)OC1c2ccccc2C(=O)N1c1ccccc1C (stereo not given) | 9.79% (inactive) |
| Cc1ccc2[nH]c3c(N4CCN(Cc5ccccc5)CC4)ncnc3c2c1 | 7.7% (inactive) |
| O=C(Nc1ccc(CN2CCOCC2)cc1)c1ccc(-c2cccc(Cl)c2)o1 | 77.5% (inactive) |
| COc1ccc(NS(=O)(=O)c2ccc3c(c2)OCCO3)cc1OC | -7.49% (inactive) |
| CC1Cc2cc(-c3csc(NC(=O)Cc4cccs4)n3)ccc2N1S(C)(=O)=O (stereo not given) | -15.7% (inactive) |
| CCCn1c(Nc2nc3ccccc3n2C)nc2ccccc21 | 21.1% [at 16 µM] (inactive) |
| COc1ccc(-c2nn(C)c(=O)c3ccccc23)cc1NC(=O)Cn1nc(C)c2ccccc2c1=O | -17% (inactive) |
| COc1ccc(N2CCn3c2nc2c3c(=O)n(CCCc3ccccc3)c(=O)n2C)c(OC)c1 | -6.64% [at 16 µM] (inactive) |
| COCC(C)n1c(-c2ccc3c(c2)NC(=O)CO3)csc1=Nc1ccc(OC(F)F)cc1 (stereo not given) | 3.74% (inactive) |
| CC(=O)c1c(C)[nH]c(C(=O)OCC(=O)Nc2ccc(Cl)c(S(=O)(=O)N(C)C)c2)c1C | 13.9% (inactive) |
